GRK2 aptamer HTS: blocks RNA aptamer binding to human GRK2 | inhibition of aptamer binding, % at 10 µM | P25098 | bead flow cytometry, FAM-aptamer displacement from GRK2 | 330,000 tested, 0.59% active;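 active means inhibition of aptamer binding above 40%, roughly 3 SD of noise, on plates passing a quality check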;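 further: median bead fluorescence of bound FAM aptamer so fluorescent compounds give negative values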
Target sequence (P25098 whole entry, looked up): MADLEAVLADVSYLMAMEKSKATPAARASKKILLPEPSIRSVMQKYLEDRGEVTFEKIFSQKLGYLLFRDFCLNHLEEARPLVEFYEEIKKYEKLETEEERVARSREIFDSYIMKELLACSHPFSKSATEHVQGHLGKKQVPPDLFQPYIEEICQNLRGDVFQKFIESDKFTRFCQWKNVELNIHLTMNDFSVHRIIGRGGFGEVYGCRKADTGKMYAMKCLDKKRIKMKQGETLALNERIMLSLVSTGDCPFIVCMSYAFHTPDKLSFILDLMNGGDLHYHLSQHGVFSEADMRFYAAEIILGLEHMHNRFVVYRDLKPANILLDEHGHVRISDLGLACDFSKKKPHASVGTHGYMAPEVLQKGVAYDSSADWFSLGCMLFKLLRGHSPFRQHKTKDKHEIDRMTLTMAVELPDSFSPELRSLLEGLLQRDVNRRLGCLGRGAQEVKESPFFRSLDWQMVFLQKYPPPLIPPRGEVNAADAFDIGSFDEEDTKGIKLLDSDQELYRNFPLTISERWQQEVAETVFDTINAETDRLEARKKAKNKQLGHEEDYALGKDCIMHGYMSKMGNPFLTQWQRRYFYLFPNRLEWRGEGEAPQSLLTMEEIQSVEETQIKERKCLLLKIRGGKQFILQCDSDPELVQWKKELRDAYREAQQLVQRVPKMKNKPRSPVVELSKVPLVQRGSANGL
Cardio protect: myocardial damage modulation in H9c2 cells; H9c2 cardiomyocytes, H2O2 injury protection, ATPLite, 2 h; protection from H2O2 cell death, % at 20 µM; 360,000 tested, 0.63% active;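 active means compounds giving at least 50% protection of heart cells from peroxide-induced death in the single-dose screen, raw or plate-pattern-corrected value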;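 further: 0% = DMSO wells with peroxide and 100% = DMSO wells without peroxide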
HDAC3 inh: human HDAC3 inhibition. O15379. recombinant HDAC3, fluorogenic peptide/trypsin coupled, fluorescence. inhibition, % at 8.3 µM. 320,000 tested, 0.15% active. AID 2718; in the data active means inhibition above about 26%, passing the limit was not always enough; inconclusive means no clear call, values can overlap the other calls
Neddyl block: blocks human cullin neddylation. TR-FRET cullin neddylation, biochemical. inhibition, % at 25 µM. AID 651699. P61081+Q13564. 360,000 tested, 0.58% active; in the data active means inhibition above about 36%
Active calls of the source: *; i = inactive; u = inconclusive; x = no result given. In the library only some 1.8% were active in any assay of this set; here they are far more common.

SMILES	GRK2 aptamer HTS	Cardio protect	HDAC3 inh	Neddyl block
COC(=O)c1ccc(CSc2nc3scc(-c4cccs4)c3c(=O)[nH]2)o1	1	-12	42*	-6
N#C/C(C(=O)N1CCCCC1)=C1/N=C(NC(=O)c2ccc(F)cc2)c2ccccc21	3	18	-3	-32
CC(C)(C)OC(=O)N[C@@H](Cc1ccccc1)c1nnc(S(=O)(=O)Cc2cccc(F)c2)o1	1	x	69*	x
Cc1nnc(N2CCC(C(=O)N3CCCCC3)CC2)c2nn(-c3ccc(Cl)cc3)c(C)c12	0	15	-4	38
CC(=O)Nc1cccc(/C(C)=N/NC(=O)c2cccs2)c1	0	59*	3	8
O=S(=O)(O)c1cc(O)c2ccc(Nc3ccccc3)cc2c1	x	0	x	54*
CN(Cc1ccccc1)S(=O)(=O)c1ccc(N2CCCC2=O)cc1	1	-12	5	9
C=CCOc1cccn2c(N(C)C(=O)c3ccccc3F)c(CC)nc12	x	4	x	-6
O=C(c1ccc(CSc2nc3ccncc3[nH]2)cc1)N1CCN(c2cccc(Cl)c2)CC1	0	-24	9	-17
C[C@@H]1CN([C@@H](C)CO)C(=O)CCCn2cc(nn2)CO[C@H]1CN(C)S(=O)(=O)c1ccc2ccccc2c1	x	6	x	-3
Nc1ncnc2c1ncn2[C@@H]1O[C@H](COS(=O)(=O)O)[C@@H](O)[C@H]1O	8	-7	-11	69*
CC12CCC(=O)N1C(C(=O)Nc1ccccc1F)CS2 (stereo not drawn)	0	-5	1	9
C/C(=N\NC(=O)COc1ccccc1-c1ccccc1)c1ccc(O)cc1O	1	54*	9	-14
C=CCn1cccc(C(=O)Nc2ccc(OC)c(Cl)c2)c1=O	0	-6	6	6
CCCc1cc(C(=O)OC)c2ccccc2n1	0	-10	x	4
COc1ccc(OCC(=O)Nc2ccccc2Cl)cc1	1	-5	-10	10
O=C(/C=C/c1ccc(Cl)cc1)N1CCN(Cc2ccccc2)CC1	44*	-1	9	-7
CC(C)CCNC(=O)CNC(=S)N(Cc1ccccc1)Cc1cccnc1	1	0	1	14
CCOC(=O)c1ccc(-c2ccc(/C=N/NC(=O)CN(c3cccc(C)c3)S(C)(=O)=O)o2)cc1	1	0	-3	x
Cc1ccc(N2C(=O)CS/C2=C(\C(Cl)=C(Cl)Cl)[N+](=O)[O-])cc1	0	69*	0	-12
CC1CCCCN1C(=O)CCNC(=O)Cn1cnc2ccccc2c1=O (stereo not drawn)	0	3	5	11
O=C1c2ccc3c4c(ccc(c24)C(=O)N1NC(=O)C(F)(F)F)CC3	4	4	-6	0
CC(C)c1ccc(O)c(=O)cc1	x	36	x	-5
CCCc1nc2ccccc2n1C(CCSC)C(=O)NC(C)(C)C (stereo not drawn)	x	x	x	-3
CC(C)CC(NC(=O)CNC(=O)C1O[C@@H]2OC(C)(C)O[C@@H]2[C@H]2OC(C)(C)O[C@@H]12)C(=O)O (stereo partly drawn)	0	0	-6	-9
SMILES	GRK2 aptamer HTS	Cardio protect	HDAC3 inh	Neddyl block
Cc1ccc(-c2nn3c(C)nnc3s2)cc1NC(=O)COc1ccc(Cl)cc1	0	50*	13	-16
COc1ccc(C2=NO[C@@H]3C(=O)N(C4CCCCC4)C(=O)[C@H]23)cc1OC	2	-3	0	-4
O=c1[nH]cc(N=Cc2cc([N+](=O)[O-])ccc2O)c(=O)[nH]1	3	x	9	x
COc1ccccc1CNC(=O)C1CCN(S(=O)(=O)c2ccc(N3CCCC3=O)cc2)CC1	1	-6	-1	10
COc1cc2nc(CN(C)Cc3nc4ccccc4c(=O)[nH]3)[nH]c(=O)c2cc1OC	0	55*	4	9
Cc1ccccc1-c1n[nH]c(=S)n1/N=C/C=C/c1ccco1	40	8	-2	60*
CC(C)(C)N(Cc1ccccc1)C(=O)c1cc2ccccc2o1	1	-3	-1	-13
c1coc(-c2nnc3sc(-c4cccs4)nn23)c1	0	53*	3	-37
CCOC(=O)c1ccccc1OCc1cc(/C=N/NC(=O)c2cccnc2)ccc1OC	x	55*	6	-22
Cc1cc(NC(=O)CSc2nc(-c3cccnc3)ccc2C#N)no1	0	11	-3	-3
COc1ccc2nc(-c3ccccc3)cc(C(=O)N3CCC3)c2c1	0	5	-81	x
COc1cc(-c2cnc3c(NC=O)cc(-c4ccsc4)cn23)cc(OC)c1OC	x	56*	x	23
CC(/C=C/C=C/c1ccccc1)=N/NC(=O)CNc1ccccc1C	55*	8	2	-2
CC(C)C[C@H](NC(=O)c1[nH]cnc1C(=O)Nc1ccc(CNC(=O)OC(C)(C)C)cc1)C(=O)OC(C)(C)C	0	20	52*	-9
COc1ccc(-c2nnc3sc(-c4ccco4)nn23)cc1OC	3	58*	3	-29
Brc1cc2c(cc1/C=N/Nc1nc(N3CCCC3)nc(N3CCOCC3)n1)OCO2	0	63*	6	-5
O=C1C=C(N2CCN(c3ccccn3)CC2)C(=O)c2c(O)ccc(O)c21	x	-15	x	-12
COc1ccc(OC)c(Nc2cc3ccccc3c(=O)[nH]2)c1	1	54*	-3	24
CC(=O)CSc1nnc(Cc2ccc([N+](=O)[O-])cc2)o1	5	2	28*	-18
COc1ccc(S(=O)(=O)N2Cc3ccccc3CC2C(=O)Nc2ccc(O)cc2)cc1OC (stereo not drawn)	0	58*	5	-5
Cc1ccc(-c2cc(-c3n[nH]c(=S)o3)c3ccccc3n2)cc1	0	-14	0	49*
O=C(O)c1ccc(CSc2nnnn2-c2ccc(F)cc2)cc1	1	-2	3	-4
C=CCc1c(C)c(C#N)c2nc3ccccc3n2c1NCCN(C)C	0	15	-4	43*
Cc1cc(C)nc(SCc2ccc(C(=O)N/N=C/c3ccccn3)cc2)n1	3	69*	4	-6
C=C(C)COc1ccc(-c2nc(N)ncc2Oc2ccccc2OC)c(O)c1	0	-7	30*	i
SMILES	GRK2 aptamer HTS	Cardio protect	HDAC3 inh	Neddyl block
O=C1N[C@H](Cc2ccccc2)COC(=O)[C@@H](Cc2ccc(F)cc2)C/C=C\C[C@H]1CC(=O)N(CCO)Cc1ccccc1	3	58*	6	5
Cc1ccc(S(=O)(=O)c2cc3c(=O)n4ccccc4nc3n(CCCN3CCOCC3)c2=N)cc1C	0	6	-37	x
C=CCNC(=O)C1=NOC(CNC(=O)c2c(-c3ccccc3Cl)noc2C)C1 (stereo not drawn)	0	8	-1	5
CCOc1ccccc1C(=O)NCCN1CCC(n2c(=O)[nH]c3ccccc32)CC1	x	x	x	-2
OC1CCN(c2c3c(nc4cc(-c5cccc(F)c5)nn24)CCCC3)CC1	3	59*	0	x
Cn1c(O)c(N=Nc2nc(-c3ccccc3)cs2)c2ccccc21	2	62*	1	-57
